# Measurements reported in publication PMC4336329 (PLoS ONE, 2015).
# Hit rate of the full screen: of about 310,000 compounds, about 2,200 (0.71%) showed an effect of 50% or more. The effect is printed as a negative number. For the sample, strong results were picked, then their nearest neighbours and some compounds at random.
# Molecular target: human ether-à-go-go-related gene (hERG) potassium channel (human, UniProt Q12809)
# Experiment: primary screen, population patch clamp on CHO cells stably expressing hERG; higher = less effect of the substance
# Sequence of human ether-à-go-go-related gene (hERG) potassium channel (Q12809 whole entry, looked up): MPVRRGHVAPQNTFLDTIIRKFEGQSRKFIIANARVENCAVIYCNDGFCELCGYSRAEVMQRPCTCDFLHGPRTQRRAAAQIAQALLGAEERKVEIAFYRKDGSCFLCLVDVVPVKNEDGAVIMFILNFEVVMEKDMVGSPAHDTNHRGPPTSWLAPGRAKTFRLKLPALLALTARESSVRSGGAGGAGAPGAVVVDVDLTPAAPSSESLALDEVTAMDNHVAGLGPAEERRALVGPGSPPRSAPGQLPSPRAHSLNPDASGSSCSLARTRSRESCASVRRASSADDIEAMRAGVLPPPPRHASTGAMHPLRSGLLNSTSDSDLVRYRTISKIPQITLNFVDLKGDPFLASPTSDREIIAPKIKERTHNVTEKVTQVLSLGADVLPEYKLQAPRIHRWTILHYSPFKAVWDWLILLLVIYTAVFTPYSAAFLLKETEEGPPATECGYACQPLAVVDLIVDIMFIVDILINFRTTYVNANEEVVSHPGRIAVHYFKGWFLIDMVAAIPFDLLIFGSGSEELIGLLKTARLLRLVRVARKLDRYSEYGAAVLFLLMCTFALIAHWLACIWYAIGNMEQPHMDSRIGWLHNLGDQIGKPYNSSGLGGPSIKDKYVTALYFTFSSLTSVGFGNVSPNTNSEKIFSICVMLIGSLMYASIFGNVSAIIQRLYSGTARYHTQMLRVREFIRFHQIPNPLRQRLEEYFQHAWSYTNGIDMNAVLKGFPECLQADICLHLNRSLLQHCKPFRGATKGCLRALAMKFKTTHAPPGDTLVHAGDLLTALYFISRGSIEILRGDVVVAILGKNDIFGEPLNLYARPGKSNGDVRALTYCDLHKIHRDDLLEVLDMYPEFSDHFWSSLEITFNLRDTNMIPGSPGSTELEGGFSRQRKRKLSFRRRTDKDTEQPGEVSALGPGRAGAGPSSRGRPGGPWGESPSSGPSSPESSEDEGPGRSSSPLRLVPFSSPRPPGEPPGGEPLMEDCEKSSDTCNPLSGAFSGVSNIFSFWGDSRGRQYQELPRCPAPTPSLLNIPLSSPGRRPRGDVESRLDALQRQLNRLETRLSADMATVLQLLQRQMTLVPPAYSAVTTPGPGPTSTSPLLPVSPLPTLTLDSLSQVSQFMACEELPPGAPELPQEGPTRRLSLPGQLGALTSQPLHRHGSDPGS
row,SMILES,"hERG current change (%, negative = inhibition) at 1uM [%]"
1,N=c1c(C(=O)NCc2ccco2)cc2c(=O)n3ccccc3nc2n1C1CCCC1,-82.2
2,CCCNC(=O)C1CCN(c2cc(-c3ccccc3)nc3ncnn23)CC1,-65.6
3,CCOC(=O)c1nc(Nc2ccc(C(=O)O)cc2)c2ccccc2n1.Cl,11.2
4,O=C(NCc1ccc(OC(F)(F)F)cc1)C1CC2Cn3c(nc4ccccc43)C2N1c1ccccc1 (stereo not shown),-15.8
5,COc1ccc(C(=O)C2CCCN(Cc3ccc(F)cc3F)C2)cc1F (stereo not shown),3.8
6,COc1ccc(OCCNC(=O)/C=C/c2ccc([N+](=O)[O-])cc2)cc1,-59.9
7,COc1ccc2[nH]c3c(=O)n(CCN4CCOCC4)cnc3c2c1,9.44
8,CCNc1nc(NCC)nc(N/N=C/c2ccc(Br)cc2)n1,8.67
9,CCc1cc2c(=O)c(-c3nc4ccccc4n3C)c(CCCC(=O)O)oc2cc1OC(=O)C(C)(C)C,14.8
10,Cc1cc(N2CCN(c3ccccn3)CC2)n2cc(-c3ccccc3)nc2n1,-65.4
11,c1ccc(N2CCN(c3nc(-c4ccccn4)nc4ccccc34)CC2)cc1,-26.9
12,Cc1cc(=O)c(C(=O)O)nn1-c1ccccc1,8.46
13,CC(=O)Nc1ccc(S(=O)(=O)NCC(=O)OCC(=O)N2CCc3ccccc32)cc1,2.85
14,Cc1cc(C)c(S(=O)(=O)N2CCCCC2CCNC(=O)C(=O)NCCN2CCOCC2)c(C)c1 (stereo not shown),6.75
15,O=C(COC(=O)C1(c2ccc(F)cc2)CCCC1)Nc1ncc(C(F)(F)F)cc1Cl,2.97
16,Cl.OCCNc1nc(N2CCN(Cc3ccccc3)CC2)nc2ccccc12,-28.6
17,COc1ccc(N(C(=O)c2ccc(F)cc2)C2=CC3CCC(C2)N3C)cc1.Cl (stereo not shown),-50.3
18,NNC(=O)C1CC(O)CN1S(=O)(=O)c1ccc(Cl)cc1 (stereo not shown),6.56
19,O=C(O)c1cn(Cc2ccccc2)c2ccc(Cl)cc2c1=O,-84.4
20,COc1ccc(C[C@H]2CN3C(=NC[C@H]3C)N2CCNC(=O)c2ccc(C)c(Br)c2)cc1,-70.9
21,COc1ccc(S(=O)(=O)N(C)C)cc1NC(=O)CCCSc1ccccc1,-5.8
22,O=C(CSc1ccc2nnc(-c3ccccn3)n2n1)N1CCOCC1,6.32

row,SMILES,"hERG current change (%, negative = inhibition) at 1uM [%]"
1,COc1ccccc1Nc1nc(N)nc(CN2CCC(Cc3ccccc3)CC2)n1,-95.7
2,Cl.O=C(COc1ccc(Br)cc1CNC1CCCC1)Nc1ccccc1,-28.2
3,Cc1ccccc1N/N=C1\CCCNC1=O,6.51
4,CCN(CC)S(=O)(=O)c1ccc(C2CNC(=O)C2)cc1 (stereo not shown),-53.8
5,CCn1c(=N)n(CC(O)c2ccco2)c2ccccc21.Cl (stereo not shown),-7.63
6,c1cncc(-c2nc(-c3ccc4c(c3)OCCO4)cs2)c1,9.93
7,O=C(NCc1ccncc1)/C(=C/c1cccc([N+](=O)[O-])c1)NC(=O)c1ccccc1,-31.2
8,COc1cc(CN2CCCC(C(=O)c3ccc(SC)cc3)C2)cc(Cl)c1O (stereo not shown),-3.13
9,N#C/C(=C/c1ccc(-c2ccc(C(=O)O)c(Cl)c2)o1)C(=O)NCC1CCCO1 (stereo not shown),10.3
10,CCc1ccc(CN(C)CCc2ccccn2)cc1,-34.7
11,O=C(c1ccco1)N1CCN(Cc2nnc(-c3cccc(Cl)c3)o2)CC1,-13.8
12,CCCC(=O)N(Cc1cc(=O)[nH]c2ccccc12)c1ccccc1C,13.1
13,COc1ccccc1N1CCN(CCCCOc2cccc3ccccc23)CC1.Cl,9.44
14,O=C(COc1ccc(Cl)cc1)Nc1ccc(Cl)cn1,-2
15,COc1ccc(S(=O)(=O)N2CCN(C(=O)CN3C(=O)NC(C)(C)C3=O)CC2)cc1,14
16,CCc1ccc(NC(=O)Nc2cc(C(=O)O)ccc2N2CC3CC(C2)c2cccc(=O)n2C3)cc1 (stereo not shown),19.5
17,Cc1ccc(CN2CCN(Cc3cccn3-c3ccc(Cl)cn3)CC2CCO)o1 (stereo not shown),0.259
18,Cc1ccccc1CN1CCN(CC(=O)NCCCN2CCN(c3ccc(F)cc3)CC2)C1=O,-52
19,Cc1cc(N)n(-c2cc(C)c3ccccc3n2)n1,9.59
20,Cc1ccccc1C(=O)NNC(=S)Nc1cccc(C(F)(F)F)c1,13.2
21,Cc1ccc(C)c(-n2c(-c3cccnc3)n[nH]c2=S)c1,18.2
